SMARCA2 activ = increases SMARCA2 function in MMTV reporter cells; activation, % at 9.1 µM; MG213 cells, MMTV-luciferase reporter, dexamethasone, overnight; AID 652017; 370,000 compounds, 1% hits; in the data active = activation above about 7.8%
DAX1 inh-1 = NR0B1 (DAX1) inhibition; AID 504766; P51843; 340,000 compounds, 0.99% hits; inhibition, % at 6.75 µM; HEK293 Gal4-DAX1 luciferase reporter, luminescence;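 active = inhibition above the mean over all tested compounds plus 3 SD, cut at about 4.2% in these data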;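 note: inhibition shows as a rise in luminescence from relieved DAX1 repression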
Target sequence (P51843 207-470 limits assumed): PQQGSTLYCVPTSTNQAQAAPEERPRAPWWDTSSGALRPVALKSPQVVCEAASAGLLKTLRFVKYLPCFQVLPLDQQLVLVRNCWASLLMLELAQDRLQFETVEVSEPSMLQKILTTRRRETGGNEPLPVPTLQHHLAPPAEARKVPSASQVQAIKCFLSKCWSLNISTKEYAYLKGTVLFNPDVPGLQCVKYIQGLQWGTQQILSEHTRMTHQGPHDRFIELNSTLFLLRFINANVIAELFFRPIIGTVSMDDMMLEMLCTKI
hcDAF-12 act = activates DAF-12 receptor from parasite H. contortus. HEK293 hcDAF-12 lit1-tk-luc reporter, luminescence; 0% DMSO, 100% Δ7-dafachronic acid. activation, % at 6.8 µM. 370,000 compounds, 1.4% hits. AID 652067;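 active = activation above the mean of all tested compounds plus 3 SD, cut at about 5.5% in these data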
DAX1 inh-2 = DAX1 (NR0B1) inhibition, primary screen. AID 652010. inhibition, % at 6.8 µM. 370,000 compounds, 1.1% hits. HEK293T StAR-luciferase reporter, SF-1/DAX-1 repression relief;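 active = inhibition above the mean over all tested compounds plus 3 SD, cut at about 3.6% in these data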;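 note: higher inhibition means more luminescence from relief of DAX-1 repression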
hgDAF12 agonist = hgDAF-12 agonism, primary luciferase screen; HEK293 GAL4-hgDAF12 UAS-luciferase reporter, agonist luminescence; normalized to butyrate control; activation, % at 6.8 µM; 370,000 compounds, 1.8% hits; AID 687014;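 active = activation above a cutoff set at the mean of all screened compounds plus 3 SD, cut at about 10% in these data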
ssDAF12 agonist = activates DAF-12 receptor from parasite S. stercoralis | HEK293 ssDAF-12/GRIP1 lit1-tk-luc reporter, luminescence; % of 3 µM dafachronic acid response | activation, % at 6.8 µM | 370,000 compounds, 1% hits | AID 652126;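 active = activation above the mean over all tested compounds plus 3 SD, cut at about 0.9% in these data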
Large screens that a line does not name were inactive. An excerpt weighted towards active compounds, which were near 4.8% of everything screened.

Cn1cc(C=CC(=O)O)c2nccnc21	ssDAF12 agonist 1.3
COc1ccc(CN2CN(S(=O)(=O)c3cccs3)c3nc4ccccc4nc32)cc1	hgDAF12 agonist 13
COc1ccc(CC(=O)Nc2ccc(C)cc2S(=O)(=O)N2CCOCC2)cc1OC	none (no result: DAX1 inh-1)
O=C(COC(=O)CCc1ccc(S(=O)(=O)N2CCOCC2)cc1)Nc1ccccc1[N+](=O)[O-]	hcDAF-12 act 5.6
CC(=O)NC(=S)Nc1ccc(NC(=O)c2cccs2)cc1	none
CCOc1ccc(-c2nc(CSCC(=O)NC3CCC3)c(C)o2)cc1	none (no result: SMARCA2 activ, DAX1 inh-1, DAX1 inh-2)
C=CCN(CC#Cc1ccccn1)Cc1ccc(OC)cc1OC	none (no result: DAX1 inh-1)
O=C1CCC[C@H]2C[C@H](NCc3cccc(F)c3)CC[C@]23CCCN13	none (no result: SMARCA2 activ, DAX1 inh-1, DAX1 inh-2)
Cc1nc2c(ncn2-c2ccccc2)c(=O)n1NC(=O)CN1CCCCC1	DAX1 inh-1 4.5
CC[C@H](CCCCCC#N)CCC(=O)N(c1ccccc1)c1ccccc1	none (no result: DAX1 inh-1)
COc1ccc2nc(/C(C#N)=C\c3ccc(Oc4ccc([N+](=O)[O-])cn4)cc3)[nH]c2c1	SMARCA2 activ 12.0
Cc1ccccc1-c1nc(-c2ccc(NC(=O)c3ccc4c(c3)OCO4)cc2)no1	none
O=C(CNc1ccc(Br)cc1)c1ccc(O)cc1	none
O=C(Nc1cccc(F)c1)Nc1cnccn1	none
COc1ccccc1/C=C/C(=O)NC(=S)Nc1ccccn1	ssDAF12 agonist 1.4
CN1CCSc2ccc(C(=O)NCc3cccc(F)c3)cc21	none
COC(=O)[C@]12C[C@H](CC(=O)NCCC(C)C)C(=O)N(Cc3ccc4c(c3)OCO4)C1=C[C@H](C(C)C)O[C@@H]2C1CC1	none (no result: DAX1 inh-1)
COC(=O)C1CN(Cc2ccc(OC)cc2)CCS(=O)(=O)N1Cc1ccc(C(F)(F)F)cc1 (stereo unspecified)	none (no result: DAX1 inh-1)
CCCCCC[C@H](CN(CCCC)S(C)(=O)=O)c1ccccc1	none (no result: DAX1 inh-1)
Cc1nn(-c2ccc(F)cc2)c2sc(C(=O)OCC(=O)N3CCC(C)CC3)cc12	DAX1 inh-1 6.3
Cc1ccc(OCCCC(=O)NCc2ccco2)cc1	none
C=CCN1[C@H](Cc2ccccc2)COc2cccc(N3CCCC3)c2S1(=O)=O	none (no result: DAX1 inh-1)
COC(=O)C1C(=O)c2c([nH]c(C(=O)OCCOC(C)C)c2C)CC1C (stereo unspecified)	none (no result: DAX1 inh-1)
O=C(CCc1nnc(CCCc2ccccc2)o1)NCCc1ccccc1	none
COCCN(C(=S)Nc1cccc(C)c1C)C(C)c1ccco1 (stereo unspecified)	DAX1 inh-1 8.3
O=C(NN=Cc1c[nH]c2ccccc12)NN=Cc1c[nH]c2ccccc12	none
COc1cccc(C(=O)N(CCN2CCOCC2)Cc2ccc(OC)c(OC)c2)c1	none (no result: DAX1 inh-1)
C#CCNC(=O)C[C@H]1C[C@@]2(C(=O)OC)C(=C[C@H](C(C)(C)C)O[C@@H]2C)N(Cc2ccc3c(c2)OCO3)C1=O	none (no result: DAX1 inh-1)
CC(C)CC[n+]1ccn(-c2nc3ccccc3nc2[N-]S(=O)(=O)c2ccc(Cl)cc2)c1	DAX1 inh-1 5.3
NS(=O)(=O)c1ccc(CNC(=O)Cc2ccccc2[N+](=O)[O-])cc1	hcDAF-12 act 5.6
O=C(NCCNC(=O)c1ccc(Cl)cc1Cl)c1ccc(Cl)cc1Cl	none (no result: DAX1 inh-1)
COc1cccc(C=Nc2ccccc2C#N)c1O	ssDAF12 agonist 2.1
COc1ccc(OCc2cccc(C(=O)Nn3cc([N+](=O)[O-])cn3)c2)cc1	hgDAF12 agonist 11
O=C(O)c1ccccc1C(=O)Nc1ccc(Oc2cccc(C(F)(F)F)c2)nc1	hcDAF-12 act 6.2
Cn1c(=O)c(-c2ccccc2N)nc2ccccc21	hcDAF-12 act 6.3
CCOc1ccc(C(=O)Nc2c(C(=O)N3CCC(N4CCCCC4)CC3)oc3ccccc23)cc1	DAX1 inh-2 4.0
Oc1ccc(-c2csc(Nc3ccccn3)n2)c(O)c1	DAX1 inh-1 4.6
Cc1cc(=O)[nH]c2ccc(S(=O)(=O)Nc3ccccc3)cc12	DAX1 inh-1 4.2
COc1ccc(NC(=S)N2CCC(C(O)(c3ccccc3)c3ccccc3)CC2)cc1	none
O=C(CCn1nnc2ccccc21)N1CCN(Cc2ccc3c(c2)OCO3)CC1	none (no result: DAX1 inh-1)
c1ccc(Cc2cnc(N3CCN(Cc4cccc(-c5ccsc5)n4)CC3)nc2)cc1	none (no result: DAX1 inh-1)
CSc1ccccc1NC(=O)COC(=O)c1c[nH]c(=O)[nH]c1=O	DAX1 inh-1 5.5
COc1ccc(C(=O)NNC(=S)NC(=O)c2ccc(OC)cc2)cc1	none
COC(=O)c1cc(S(=O)(=O)N2CCN(C(C)=O)CC2)cn1C	none (no result: DAX1 inh-1)
CNC(C)C#Cc1ccc2c(=O)c3cc(C)c(C)cc3oc2c1 (stereo unspecified)	hgDAF12 agonist 11
CC(CNC(=O)[C@@H](Cc1ccccc1)NC(=O)[C@H]1O[C@@H](n2cnc3c(=O)[nH]c(N)nc32)[C@H](O)[C@@H]1O)c1ccccc1 (stereo partly specified)	none (no result: DAX1 inh-1)
O=C(NCC1COc2ccccc2O1)c1ccc(-n2cncn2)c([N+](=O)[O-])c1 (stereo unspecified)	none
CCN(CC)CCCNC(=O)CCC(=O)Nc1ccc2nc(N3CCCCC3)cc(C)c2c1	DAX1 inh-1 6.7
COc1cccc(-n2c([S-])c(C(=O)Nc3ccc(S(=O)(=O)N4CCOCC4)cc3)[n+]3cc(C(N)=O)ccc23)c1	DAX1 inh-1 4.2
CS(=O)(=O)c1ccccc1-c1nc(-c2ccc(C(F)(F)F)cc2)no1	none
COc1ccccc1C(=O)Nc1sc2c(c1C(N)=O)CCCC2	ssDAF12 agonist 0.9
COc1ccccc1CNC(=O)COc1cc2c(c3oc(=O)cc(C)c13)CCC(C)(C)O2	DAX1 inh-1 4.4
CCOC(=O)[C@@]12CCCC3=C1N(CCC3)C(=O)[C@H]2CC(=O)NCCCOC	none (no result: DAX1 inh-1)
CC(C)(C)N(NC(=O)Nc1ccccc1)C(=O)c1ccccc1Cl	DAX1 inh-1 6.3
COP(=O)(O)C(Cc1ccccc1)NC(=O)OCc1ccccc1 (stereo unspecified)	none (no result: DAX1 inh-1)
COc1cc(-c2cnc3c(NC=O)cc(-c4ccccc4Cl)cn23)cc(OC)c1OC	DAX1 inh-2 4.2 (no result: DAX1 inh-1)
O=C(NNC(=S)Nc1ccc(F)cc1)c1cccc([N+](=O)[O-])c1	ssDAF12 agonist 1.8
Cc1nc(NC(=O)c2ccc(Br)o2)ccc1Br	DAX1 inh-2 4.0
CCN1C(=O)N[C@H]2C[C@@H](c3ccccc3)[C@@H](C)[C@@H](C(=O)N3CCCC3)C[C@H]21	none (no result: DAX1 inh-1)
Cc1ccc(C2CCN(C(=S)NC3CCCCC3)C2)cc1 (stereo unspecified)	none
O=C(CCCc1nc2ccccc2s1)Nc1nccs1	none
COC1=C[C@H](C(=O)NCc2ccccc2)[C@H](C)[C@@H](c2ccccc2)CC1=O	none (no result: DAX1 inh-1)
Cc1cc(NC(=O)CSc2nnc(-c3ccncc3)n2Cc2ccccc2)n(-c2ccccc2)n1	none
